Compound activity: PubChem BioAssay, several laboratories
Sampled rows, rich in hits. Any-hit rate of the full collection: about 2.9%.
Granule exo inh: lytic granule exocytosis inhibition | 360,000 compounds, 0.66% hits | inhibition, % at 10 µM | TALL-104 LAMP-1 surface exposure, flow cytometry; cells stimulated with thapsigargin and PMA;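 active = inhibition above about 55%, limit read from the data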
B2AR ag: human beta-2 adrenergic receptor agonism by FAP; P07550; response, % (no concentration beside the values); 340,000 compounds, 0.43% hits; Am2.2-beta2AR cells, FAP receptor internalization, flow cytometry;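 active = response above a set limit, near 3 SD of response in nonfluorescent compounds, cut at about 42% in these data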
Target sequence (P07550 whole entry, looked up): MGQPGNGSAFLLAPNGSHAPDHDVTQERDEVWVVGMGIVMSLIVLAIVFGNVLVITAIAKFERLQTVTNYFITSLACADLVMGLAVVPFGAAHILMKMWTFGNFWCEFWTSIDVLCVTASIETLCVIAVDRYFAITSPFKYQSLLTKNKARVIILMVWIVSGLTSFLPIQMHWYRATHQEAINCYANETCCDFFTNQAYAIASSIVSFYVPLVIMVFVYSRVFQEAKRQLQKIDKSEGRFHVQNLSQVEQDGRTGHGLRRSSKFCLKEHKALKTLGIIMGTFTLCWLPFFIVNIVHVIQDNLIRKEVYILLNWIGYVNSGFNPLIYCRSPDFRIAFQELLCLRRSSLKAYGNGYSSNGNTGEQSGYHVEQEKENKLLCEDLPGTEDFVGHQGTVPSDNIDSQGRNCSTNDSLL
GRK2 aptamer HTS: human GRK2 inhibition via aptamer displacement. AID 488847. 330,000 compounds, 0.59% hits. bead flow cytometry, FAM-aptamer displacement from GRK2. inhibition of aptamer binding, % at 10 µM. P25098;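 active = inhibition of aptamer binding above 40%, roughly 3 SD of noise, on plates passing a quality check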;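 also: median bead fluorescence of bound FAM aptamer so fluorescent compounds give negative values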
PP1 inh: blocks human PP1-alpha phosphatase, a PP5 counter-screen. AID 2235. P62136. inhibition, % at 6.7 µM. purified PP1alpha, OMFP fluorescence. 320,000 compounds, 0.9% hits;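 active = inhibition above the mean inhibition of all tested compounds plus 3 SD, computed separately for each screening campaign, cut at about 15% in these data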
NadD inh: NadD (S. aureus) enzyme inhibition; purified NadD enzyme, colorimetric absorbance read-out; 360,000 compounds, 0.78% hits; inhibition, % at 20 µM; AID 602399; in the data active = inhibition above about 26%
The depositor's hits bear a star; / = no result shown.

SMILES	Granule exo inh	B2AR ag	GRK2 aptamer HTS	PP1 inh	NadD inh
Cc1c(C(=O)Nc2nc(-c3ccccn3)cs2)oc2ccccc12	-2.9	22.9	1.0	16.1*	29.3
CC(=O)C1=C(O)C(=O)N(c2ccc(Br)cc2)C1c1cccc(F)c1 (configuration not stated)	0.1	8.0	7.0	15.7*	10.1
COc1cccc(N2CC(C(=O)Nc3nnc(SCC(=O)c4ccccc4)s3)CC2=O)c1 (configuration not stated)	-5.2	3.6	4.0	9.7	8.6
CCCCC1=CC2=C(c3ccco3)C(=O)C(C)(OC(=O)c3ccc(OC)cc3)C(=O)C2=CN1c1ccc(OC)cc1 (configuration not stated)	24.3	4.3	2.0	15.7*	26.1
O=C1[C@H](Oc2ccccc2)[C@@H](c2ccccc2)N1c1ccncc1	-0.9	5.5	6.0	/	1.1
CNc1cnn(-c2ccccc2)c(=O)c1Cl	4.2	-1.9	1.0	-2.1	-8.4
CCCOC(=O)c1ccc(NC(=O)c2ccccc2[N+](=O)[O-])cc1	0.4	5.0	3.0	-4.2	-11.0
CC(=O)N1CCC(C(=O)NCCOc2ccc(C)cc2)CC1	3.6	1.4	6.0	-4.0	-7.9
CCCNC(=O)c1cc(C2CCCCN2S(=O)(=O)c2ccccc2)on1 (configuration not stated)	1.8	/	/	/	-6.5
Oc1ccccc1N=Nc1nc(-c2ccccc2)c(-c2ccccc2)[nH]1	0.5	13.3	0.0	17.4*	34.9*
CC1(c2nnc(-c3ccncc3)o2)CC(c2cccc(Cl)c2)=NO1 (configuration not stated)	-1.9	3.0	0.0	-0.4	1.4
CC(C)C[C@H]1CN=C(Nc2ccccc2)N1CCC1CCCCC1	-6.1	-4.2	0.0	-5.7	-2.3
O=C(NCc1ccccc1OC(F)(F)F)C1CCC(=O)N(C2CC2)C1 (configuration not stated)	7.7	-4.6	2.0	/	0.4
CC(=O)Nc1ccc(S(=O)(=O)NCC(=O)Nc2ccc3c(c2)OCO3)cc1	-7.1	3.6	2.0	/	-0.7
COc1cc(/C=N/NC(=O)c2cccnc2)ccc1OC(=O)c1ccc([N+](=O)[O-])cc1	76.0*	-4.1	0.0	1.9	1.9
CCOc1c(OC(C)=O)ccc(/C=C2\N=C(SCC)SC2=O)c1[N+](=O)[O-]	5.5	9.8	100.0*	-2.0	4.7
COC(=O)c1ccc(NC(=O)CSc2nc3[nH]ncc3c(=O)[nH]2)cc1	-6.1	2.3	0.0	-3.2	-0.1
Cc1nnc(Sc2cc(NCCCO)c([N+](=O)[O-])c3nonc23)s1	11.1	42.6*	/	/	-3.9
COc1cccc(/C=N/NC(=O)c2cc3cc([N+](=O)[O-])ccc3s2)c1O	69.4*	-1.3	87.0*	7.5	43.0*
CCOc1ccc(S(=O)(=O)Nc2cc(Sc3ncn[nH]3)c3oc(=O)sc3c2)cc1	/	/	0.0	15.8*	/
COc1ccc(C(=O)NC(=S)N2CC(C)OC(C)C2)cc1OC (configuration not stated)	-5.1	-2.4	56.0*	-1.8	-2.5
Cc1ccc2ccccc2[n+]1CCCS(=O)(=O)[O-]	-3.8	-1.4	3.0	-1.6	-0.2
O=[N+]([O-])c1ccc(-c2nc3ccc([N+](=O)[O-])cc3[nH]2)cc1	-1.2	21.4	3.0	-1.8	2.5
Cc1ccc(N=Cc2cccc(O)c2O)c(C)c1	92.9*	4.3	2.0	2.8	22.7
O=C(Nc1ccc(-c2cn3ccsc3n2)cc1)c1ccc(F)c(S(=O)(=O)N2CCOCC2)c1	2.6	26.0	0.0	0.2	7.0
SMILES	Granule exo inh	B2AR ag	GRK2 aptamer HTS	PP1 inh	NadD inh
O=C(CSc1nnc(-c2ccc(F)cc2)c2ccccc12)Nc1cccc(Cl)c1	-1.5	-13.1	0.0	15.7*	19.7
O=C(COC(=O)/C=C/c1ccc(OC(F)F)cc1)NC1CCCCCC1	1.0	1.2	16.0	/	5.7
C=CCNC(=O)C1CC2Cn3c(nc4cc(Cl)c(Cl)cc43)C2N1C (configuration not stated)	-0.2	-10.6	1.0	0.8	-1.6
OCCC1CN(Cc2cc3ccccc3o2)CCN1Cc1ccc(F)cc1 (configuration not stated)	5.7	-1.1	0.0	-1.1	7.2
CCC1CCCCN1CCCNC(=O)Cn1ncn2nc(-c3ccc(OC)cc3)cc2c1=O (configuration not stated)	1.2	-1.0	6.0	-5.2	-5.9
C[N+](C)(CCOc1ccccc1)Cc1ccccc1 (tested in a mixture with another compound)	1.0	20.9	4.0	1.6	2.1
COCCCNC1=C(Cl)C(=O)c2ccccc2C1=O	56.2*	-7.2	2.0	-4.8	2.7
COc1ccc(C(=O)Oc2ccc(/C=N/NC(=O)Cc3ccc([N+](=O)[O-])cc3)cc2)cc1	-14.6	0.1	85.0*	-2.0	9.8
O=C(C[n+]1cc(-c2ccc(Cl)cc2)n2c1CCC2)Nc1nc(-c2ccccc2)cs1	-5.4	2.0	0.0	15.6*	4.7
COc1ccc(-c2cc(N3CCN(CCO)CC3)n3nccc3n2)cc1	-8.2	/	/	/	5.8
Nc1ccc2nc(-c3cc(Cl)c(N)c(Cl)c3)[nH]c2c1	0.4	15.9	0.0	1.0	15.4
COc1ccc(/C=C/c2nc(-c3ccccc3O)n[nH]2)cc1OC	64.6*	10.1	5.0	1.1	3.5
O=S(=O)(c1ccccc1)N1CCN(c2cccc(Cl)c2)CC1	-0.3	16.2	3.0	1.0	-5.1
CCCCN(CCCC)S(=O)(=O)c1ccc(NC(=O)Cc2cccs2)cc1	19.7	51.0*	5.0	5.0	14.4
COc1ccc(-c2nc3ccc(C)cn3c2NCc2ccccc2)cc1SC1CCCCC1	65.2*	29.2	0.0	17.4*	8.8
COC(=O)C1=C(C)N(Cc2ccco2)C(=O)/C1=C\c1ccc([N+](=O)[O-])cc1	91.7*	19.1	1.0	1.0	1.5
O=C(O)/C=C\C(=O)Nc1ccc(N2CCN(c3ccc(F)cc3)CC2)cc1	-3.3	10.0	5.0	9.6	9.4
O=c1oc(-c2ccccc2F)nc2c1cnn2-c1ccccc1	84.5*	4.8	0.0	-4.7	-6.4
CC[n+]1c(/C=C/C=C/N(C(C)=O)c2ccccc2)sc2cc(OC)ccc21	/	/	80.0*	6.6	/
Cn1c(N)c(S(=O)(=O)NCc2ccccc2)c(=O)n(C)c1=O	-0.7	-2.1	3.0	-0.8	-2.7
COc1ccc(/C=N/NC(=O)c2cccnc2)cc1COc1ccc([N+](=O)[O-])cc1	61.1*	7.8	0.0	-3.2	-2.1
